Shown are actives, neighbours in structure and some others; about 3.6% of the full set was active somewhere.
TRHR agonist: agonists of human TRH receptor | P34981 | TRHR cells, calcium flux fluo-8, FDSS agonist mode | activation, % at 2 µM | 360,000 compounds, 0.18% hits | AID 493084; further: 0% is about no effect
Target sequence (P34981 whole entry, looked up): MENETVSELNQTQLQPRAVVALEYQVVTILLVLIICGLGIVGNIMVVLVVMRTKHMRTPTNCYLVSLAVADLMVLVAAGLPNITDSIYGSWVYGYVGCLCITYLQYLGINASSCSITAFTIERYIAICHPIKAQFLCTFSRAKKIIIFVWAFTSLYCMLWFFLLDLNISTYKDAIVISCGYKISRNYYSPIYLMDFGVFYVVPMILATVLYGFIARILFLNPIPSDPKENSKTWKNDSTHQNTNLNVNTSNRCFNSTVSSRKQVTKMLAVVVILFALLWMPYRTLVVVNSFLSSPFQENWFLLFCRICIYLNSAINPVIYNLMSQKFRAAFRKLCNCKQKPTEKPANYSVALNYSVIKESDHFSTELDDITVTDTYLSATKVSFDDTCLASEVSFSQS
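TRHR-expressing cells loaded with fluo-8 calcium dye; 23 nL library compound pin-transferred, kinetic FDSS fluorescence (Ex 480/Em 530) recorded about 180 s for agonist-induced calcium release, before a 10 nM TRH EC20 addition for potentiator mode.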
TRHR PAM: allosterically enhances the human TRH receptor; TRHR cells, fluo-8 calcium fluorescence, EC20 TRH enhancement; 360,000 compounds, 0.66% hits; P34981; AID 493056; enhancement, % at 2 µM; in the data active means enhancement above about 30%; further: 0% is about no effect
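Enhancer read-out: after compound pinning and an initial kinetic agonist-mode read, an EC20 of TRH (10 nM final) was injected and fluo-8 calcium signal (Ex 480/Em 530) followed at 1 s/cycle for 100 cycles in TRHR-expressing cells.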
D1 ag: activates the human D1 dopamine receptor; activation, % at 2 µM; P21728; AID 504660; 360,000 compounds, 1% hits; HEK293 T-REx D1 cells, calcium flux, agonist mode; further: 0% is about no effect
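Agonism was scored from calcium flux recorded over 180 s (1 read/s) after pintool compound addition, following a 10-cycle baseline. Cells were inducible force-coupled HEK293 TREx D1, plated overnight at 30 C and loaded with no-wash calcium dye.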
D1 antag: blocks dopamine activation of the human D1 receptor | P21728 | HEK293 TREx D1 cells, calcium flux, dopamine EC80; hits give low values | activity change, negative = inhibition, % at 10 µM | 360,000 compounds, 3.2% hits | AID 504652; in the data active means activity change below about -30%; further: on the % scale 0 is the no-effect control and ±100 the full control effect
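Cells carrying a force-coupled, tetracycline-inducible human D1 receptor report calcium flux. Each well gets a 10 s baseline, compound with 180 s monitoring, then an EC80 dopamine stimulus with a second 180 s kinetic read.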
LDHA inh: inhibitors of human lactate dehydrogenase A; P00338; purified LDHA, NADH/diaphorase-resazurin fluorescence; hits give low values; activity change, % (values are at about 110 or 230 µM); 480,000 compounds, 0.15% hits; AID 1347041; in the data active means activity change below about -30%;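 further: plate controls were DMSO wells for no effect and wells without enzyme for full effect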
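LDH5 2 nM; NADH 0.06 mM, pyruvate 0.2 mM; 200 mM Tris pH 7.4, EDTA, Tween-20; 5 min RT. Detection: diaphorase 0.133 mg/mL + resazurin 37 µM, fluorescence ex540/em590 at 0 and 20 min; normalized to enzyme-free and DMSO wells.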
D1 potentiator: enhances dopamine response at the human D1 receptor. potentiation, % at 10 µM. HEK293 TREx D1 cells, calcium flux, dopamine EC20 potentiation. 360,000 compounds, 0.036% hits; in the data active means potentiation above about 30%; further: 0% is about no effect
Starred values were filed as active, the others as inactive. Unless noted, no stated cut-off is given here; in the data, active means activation above about 30%; inactive means the rest.

`O=C(CSc1ccccc1C(=O)N1CCN(c2ccccc2)CC1)N1CCCC1` gave TRHR agonist 0, TRHR PAM 3, D1 ag 0, D1 antag -44*, LDHA inh 1 and D1 potentiator -10.
`Cc1ccc(NC(=O)c2ccccc2NS(=O)(=O)c2ccc(Cl)s2)cc1S(=O)(=O)N1CCOCC1` gave TRHR agonist -1, TRHR PAM -23, D1 ag 34*, D1 antag -50*, LDHA inh -3 and D1 potentiator -6.
For CCCN(CCC)CC(O)Cn1cc(/C=C/C(=O)c2cccs2)c2ccccc21 (stereo unspecified) the results were TRHR agonist 8, TRHR PAM 9, D1 ag 94*, D1 antag -21, LDHA inh 1 and D1 potentiator -6.
CCCCc1c(C)nc(Nc2ccc(OC)cc2)[nH]c1=O was read as TRHR agonist 0, TRHR PAM 7, D1 ag 1, D1 antag -37*, LDHA inh -6 and D1 potentiator -1.
CC(C(=O)Nc1ccc2c(c1)OCO2)N1CCN(C)CC1 (stereo unspecified) was read as TRHR agonist 0, TRHR PAM 4, D1 ag 0, D1 antag 4, LDHA inh inconclusive and D1 potentiator -4.
Screening Cc1ccc2c(nc3s/c(=C\c4ccc(-c5ccccc5C(=O)O)o4)c(=O)n32)c1C returned TRHR agonist 54*, TRHR PAM 9, D1 ag 191*, D1 antag -5, LDHA inh 0 and D1 potentiator -3.
For C/C(=N\Nc1ccc(C(=O)O)cc1)c1ccc(Cl)s1 the results were TRHR agonist 1, TRHR PAM 0, D1 ag 50*, D1 antag 4, LDHA inh -3 and D1 potentiator 0.
Screening COc1cccc2cc(S(=O)(=O)c3ccc(Cl)cc3)c(=O)oc12 returned LDHA inh 22.
CCOC(=O)C1CCN(CC(C)(C)NS(=O)(=O)c2ccc(C)cc2)CC1 was read as TRHR agonist -1, TRHR PAM 27, D1 ag 6, D1 antag 0, LDHA inh -8 and D1 potentiator -8.
Screening COCCNC(=O)C(=O)N1CCN(c2nc(-c3ccccc3)c3c(c2C#N)CCCC3)CC1 returned LDHA inh 1.
Screening O=C1c2ccccc2C(O)(Cc2ccccc2)N1CCCN1CCOCC1 (stereo unspecified) returned TRHR agonist -1, TRHR PAM -7, D1 ag 2, D1 antag -77*, LDHA inh -18 and D1 potentiator -2.
For CC1CC(C)(C)Nc2ccc(OC(=O)c3ccco3)cc21 (stereo unspecified) the results were TRHR agonist -1, TRHR PAM 4, D1 ag 12, D1 antag -13, LDHA inh 6 and D1 potentiator -7.
Screening Cc1ccc(S(=O)(=O)N2CCCCC2)cc1 returned TRHR agonist -1, TRHR PAM 1, D1 ag 1, D1 antag -2, LDHA inh -5 and D1 potentiator 1.
Screening CCC(C)NS(=O)(=O)c1ccc(NC(=O)c2ccc([N+](=O)[O-])cc2Cl)cc1 (stereo unspecified) returned TRHR agonist 1, TRHR PAM -6, D1 ag 4, D1 antag -31*, LDHA inh -7 and D1 potentiator -4.
`CC(C)CCn1c(N2CCOCC2)nc2c1c(=O)n(CC(N)=O)c(=O)n2C` gave TRHR agonist 1, TRHR PAM 6, D1 ag 1, D1 antag -58*, LDHA inh -5 and D1 potentiator -10.
For O=C(COc1ccc([N+](=O)[O-])cc1Cl)NCC1CCCO1 (stereo unspecified) the results were TRHR agonist 0, TRHR PAM 4, D1 ag 2, D1 antag -39*, LDHA inh -5 and D1 potentiator -5.
COc1ccc(NC(=O)Cn2ncc(Cl)c(Cl)c2=O)cc1S(=O)(=O)N1CCOCC1 was read as TRHR agonist -2, TRHR PAM 0, D1 ag 0, D1 antag -40*, LDHA inh -2 and D1 potentiator -12.
Screening COc1ccc(Cl)cc1NC(=O)CN1CCCCCC1 returned TRHR agonist 2, TRHR PAM -10, D1 ag 2, D1 antag 8, LDHA inh -11 and D1 potentiator 4.
`CC1CCC(Nc2ccc3cc(S(=O)(=O)N4CCCC4)ccc3n2)CC1` (stereo unspecified) gave LDHA inh 51.
Screening COc1cccc(NC(=O)C(C(C)C)n2c(=O)[nH]c3ccccc3c2=O)c1 (stereo unspecified) returned LDHA inh -1.
`CCOC(=O)c1ccc(NC(=S)N2CCN(C)CC2)cc1` gave TRHR agonist 0, TRHR PAM -5, D1 ag 7, D1 antag -6, LDHA inh -3 and D1 potentiator 0.
`COc1ccc(Br)cc1CSC(=N)N` gave TRHR agonist -1, TRHR PAM 3, D1 ag 22, D1 antag -6, LDHA inh -2 and D1 potentiator -5.
For CN(CC(=O)Nc1ccccc1)C(=O)C(C)(C)C#N the results were LDHA inh 6.
OC(COc1ccccc1)CN1CCN(c2nccs2)CC1 (stereo unspecified) was read as LDHA inh 1.
`C=CCNc1oc(/C=C/c2ccc(OC)c(OC)c2)nc1C#N` gave LDHA inh 7.
O=C(Oc1ccc2c(=O)c(Oc3ccc4ccccc4c3)coc2c1)c1cccnc1 was read as TRHR agonist 0, TRHR PAM 7, D1 ag 11, D1 antag -37*, LDHA inh 4 and D1 potentiator -9.
For O=C(NC1CCCC1)C(c1ccccc1)N(Cc1ccc2c(c1)OCO2)C(=O)Cc1cccs1 (stereo unspecified) the results were TRHR agonist 1, TRHR PAM -5, D1 ag 3, D1 antag -9, LDHA inh -1 and D1 potentiator -8.
For COc1ccc(CN2CCN(C(=O)CCC(=O)Nc3nnc(CC(C)C)s3)CC2)cc1F the results were TRHR agonist 0, TRHR PAM 9, D1 ag 36*, D1 antag -20, LDHA inh -1 and D1 potentiator -3.
For COc1cccc(CNC(=O)Cn2c(=O)oc3cc(S(=O)(=O)N4CCCC4)ccc32)c1 the results were TRHR agonist 0, TRHR PAM 1, D1 ag 5, D1 antag -31*, LDHA inh -4 and D1 potentiator -3.
